Measurements taken from PubChem BioAssay (Tox21).
“And” between values parts separate entries of the source, which are not always exact repeats. Equal values may be shown once. The source made the active and inactive calls. Unless noted, calls follow the shape of the dose curve; as a rule, active = well fitted curve in the direction sought with a large enough effect in the repeat runs; inconclusive = weak or mixed curves; inactive = no such curve, though single readings can be large; an effect the other way counts as inactive or inconclusive.

Tests used:
[1] = qHTS assay to identify small molecule antagonists of the glucocorticoid receptor (GR) signaling pathway - cell viability counter screen (AID 720693); also: nearly all actives have a fitted effect of over 55% in size; also: potency is read from the fitted curve at half-maximal effect
[2] = qHTS assay for identifying genotoxic compounds that show differential cytotoxicity against isogenic chicken DT40 cell lines with known DNA damage response pathways - wild type cell line (AID 743012); also: nearly all actives have a fitted effect of over 60% in size; also: potency is read from the fitted curve at half-maximal effect
In short: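 First, wild type DT40 cells were plated at 300 per well and equilibrated about 0.5 h at 37 C/5% CO2. Next, compounds in DMSO were added and exposure lasted 40 h. Finally, CellTiter-Glo was added for 30 min at room temperature and luminescence recorded.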

[3] = qHTS assay for identifying genotoxic compounds that show differential cytotoxicity against isogenic chicken DT40 cell lines with known DNA damage response pathways - Rev3 mutant cell line (AID 743014); also: nearly all actives have a fitted effect of over 55% in size; also: potency is read from the fitted curve at half-maximal effect
[4] = qHTS assay for identifying genotoxic compounds that show differential cytotoxicity against isogenic chicken DT40 cell lines with known DNA damage response pathways - Rad54/Ku70 mutant cell line (AID 743015); also: nearly all actives have a fitted effect of over 60% in size; also: potency is read from the fitted curve at half-maximal effect
[5] = qHTS assay to identify small molecule antagonists of the androgen receptor (AR) signaling pathway - cell viability counter screen (AID 743033; also: potency is read from the fitted curve at half-maximal effect; nearly all actives have a fitted effect of over 45% in size)
[6] = qHTS assay to identify small molecule antagonists of the thyroid receptor (TR) signaling pathway - cell viability counter screen (AID 743064); also: nearly all actives have a fitted effect of over 50% in size; also: potency is read from the fitted curve at half-maximal effect
In short: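 GH3.TRE-Luc cells, 4 h pre-plating; cpd + T3 1 nM final; 37 °C 23.5 h; CellTiter-Fluor 30 min; fluorescence read.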

[7] = qHTS assay to identify small molecule antagonists of the thyroid receptor (TR) signaling pathway (AID 743065); also: nearly all actives have a fitted effect of over 55% in size; also: potency is read from the fitted curve at half-maximal effect
In short: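 GH3.TRE-Luc rat pituitary cells (two TREs driving luciferase) were dosed with compound, then stimulated with 1 nM T3 (final) for 23.5 h at 37 C. ONE-Glo luminescence was the read-out, with CellTiter-Fluor fluorescence as the cytotoxicity counter-screen.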

[8] = test system: thyroid hormone receptor (rat, GH3 cells); test: qHTS assay to identify small molecule agonists of the thyroid receptor (TR) signaling pathway (AID 743066; calls by dose curve; also: % is scaled to controls: 0 for no effect and ±100 for the full control effect)
[9] = target: Estrogen receptor (Homo sapiens) (UniProt P03372); test: qHTS assay to identify small molecule antagonists of the estrogen receptor alpha (ER-alpha) signaling pathway (AID 743069; active = well fitted curve in the direction sought with a large enough effect in the signal ratio in the repeat runs, not every such curve was filed as active; inconclusive = weak or mixed curves, or effect the other way; inactive = no such curve, though single readings can be large or run the other way; the % refers to the signal ratio; also: potency is read from the fitted curve at half-maximal effect)
In short: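 HEK293 ER-alpha-UAS-bla GripTite cells, held overnight in 2% charcoal-stripped FBS, 5,000 cells/well, preincubated 4 h, then compound plus 17beta-estradiol for 18 h at 37C. Beta-lactamase read by LiveBLAzer B/G FRET substrate, 2 h at room temperature.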

[10] = qHTS assay to identify small molecule antagonists of the estrogen receptor alpha (ER-alpha) signaling pathway - cell viability counter screen (AID 743074; calls by dose curve;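 also: HEK293 cells carrying ER-alpha-UAS-bla reporter stimulated with 17beta-estradiol; nearly all actives have a fitted effect of over 45% in size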; also: potency is read from the fitted curve at half-maximal effect)
[11] = target: Estrogen receptor (Homo sapiens) (UniProt P03372); test: qHTS assay to identify small molecule agonists of the estrogen receptor alpha (ER-alpha) signaling pathway (AID 743075; calls by dose curve; also: potency is read from the fitted curve at half-maximal effect; as to activation: % is scaled to controls: 0 for no effect and ±100 for the full control effect); conditions: HEK293 ER-alpha-UAS-bla, beta-lactamase FRET ratio, 18 h; activation: at 70.1 µM (top of the series)
[12] = qHTS assay to identify small molecule antagonists of the estrogen receptor alpha (ER-alpha) signaling pathway using the BG1 cell line - cell viability counter screen (AID 743081);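 also: compound given together with 17beta-estradiol as the ER stimulus; nearly all actives have a fitted effect of over 45% in size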; also: potency is read from the fitted curve at half-maximal effect
Aromatase (Homo sapiens) = Aromatase (Homo sapiens) (UniProt P11511); test: qHTS assay to identify aromatase inhibitors (AID 743083); also: nearly all actives have a fitted effect of over 55% in size; also: potency is read from the fitted curve at half-maximal effect
[13] = qHTS assay to identify small molecule antagonists of the androgen receptor (AR) signaling pathway using the MDA cell line - cell viability counter screen (AID 743041; also: nearly all actives have a fitted effect of over 45% in size; also: potency is read from the fitted curve at half-maximal effect)
In short: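 MDA-kb2 AR-luc cells (MMTV-luciferase, AR/GR responsive) treated with compounds plus R1881 agonist for 16 h at 37C. CellTiter-Fluor added at 15.5 h; fluorescence read after 30 min in the same wells.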

[14] = qHTS assay to identify small molecule antagonists of the estrogen receptor alpha (ER-alpha) signaling pathway using the BG1 cell line (AID 743080; calls by dose curve;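 also: BG1 cells stimulated with 17beta-estradiol alongside compound; % is scaled to controls: 0 for no effect and ±100 for the full control effect; nearly all actives have a fitted effect of over 25% in size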)
In short: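 After 5 days in phenol-red-free 10% charcoal-stripped FBS medium, BG1-Luc-4E2 cells were seeded, left 24 h at 37 C, co-treated with compounds and 17beta-estradiol for 21.5 h, then assayed for viability and luciferase.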

[15] = target: Estrogen receptor (Homo sapiens) (UniProt P03372); test: qHTS assay to identify small molecule agonists of the estrogen receptor alpha (ER-alpha) signaling pathway using the BG1 cell line (AID 743079); conditions: BG1Luc4E2 cells, ERE-luciferase agonist, 22 h; also: % is scaled to controls: 0 for no effect and ±100 for the full control effect; nearly all actives have a fitted effect of over 20% in size
[16] = target: Androgen receptor (Homo sapiens) (UniProt P10275); test: qHTS assay to identify small molecule antagonists of the androgen receptor (AR) signaling pathway (AID 743035; active = well fitted inhibition curve with a large enough effect in the signal ratio in the repeat runs, not every such curve was filed as active; inconclusive = weak or mixed curves, or effect the other way; inactive = no such curve, though single readings can be large or run the other way; the % refers to the signal ratio; also: potency is read from the fitted curve at half-maximal effect)
In short: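 Beta-lactamase FRET read (2 h RT incubation with LiveBLAzer B/G) following 16 h of compound plus R1881 treatment of AR-UAS-bla HEK293 cells, which had been pre-incubated 4 h at 37C.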

[17] = target: Androgen receptor (Homo sapiens) (UniProt P10275); test: qHTS assay to identify small molecule agonists of the androgen receptor (AR) signaling pathway using the MDA cell line (AID 743040; also: % is scaled to controls: 0 for no effect and ±100 for the full control effect; nearly all actives have a fitted effect of over 20% in size)
In short: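 MDA-kb2 breast carcinoma cells carrying MMTV-luciferase (responsive to AR and GR), plated 5 h then treated 16 h with compounds at 37C, 0% CO2. Read-out was ONE-Glo luminescence after 30 min at room temperature.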

[18] = target: Androgen receptor (Homo sapiens) (UniProt P10275); test: qHTS assay to identify small molecule antagonists of the androgen receptor (AR) signaling pathway using the MDA cell line (AID 743042)
In short: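 MDA-kb2 breast carcinoma cells carrying MMTV-luciferase (AR/GR responsive) were co-treated with compounds and the agonist R1881 for 16 h at 37C. Inhibition read as ONE-Glo luminescence; CellTiter-Fluor fluorescence measured in parallel for cytotoxicity.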

Chain of Aromatase (Homo sapiens) (P11511 whole entry, looked up): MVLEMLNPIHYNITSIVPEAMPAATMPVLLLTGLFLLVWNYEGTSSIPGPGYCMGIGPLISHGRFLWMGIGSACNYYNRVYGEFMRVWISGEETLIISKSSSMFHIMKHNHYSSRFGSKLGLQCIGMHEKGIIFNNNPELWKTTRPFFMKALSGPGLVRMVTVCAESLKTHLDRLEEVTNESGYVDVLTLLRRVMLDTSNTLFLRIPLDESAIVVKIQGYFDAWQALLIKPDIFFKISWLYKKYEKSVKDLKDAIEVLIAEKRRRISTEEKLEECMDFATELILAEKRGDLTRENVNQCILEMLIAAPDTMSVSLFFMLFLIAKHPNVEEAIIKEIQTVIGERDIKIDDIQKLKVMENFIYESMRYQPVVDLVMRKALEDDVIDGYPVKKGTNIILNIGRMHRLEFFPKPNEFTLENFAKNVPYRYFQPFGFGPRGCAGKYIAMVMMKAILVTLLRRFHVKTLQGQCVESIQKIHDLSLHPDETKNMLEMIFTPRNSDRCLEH
Chain of Estrogen receptor (Homo sapiens) (P03372 whole entry, looked up): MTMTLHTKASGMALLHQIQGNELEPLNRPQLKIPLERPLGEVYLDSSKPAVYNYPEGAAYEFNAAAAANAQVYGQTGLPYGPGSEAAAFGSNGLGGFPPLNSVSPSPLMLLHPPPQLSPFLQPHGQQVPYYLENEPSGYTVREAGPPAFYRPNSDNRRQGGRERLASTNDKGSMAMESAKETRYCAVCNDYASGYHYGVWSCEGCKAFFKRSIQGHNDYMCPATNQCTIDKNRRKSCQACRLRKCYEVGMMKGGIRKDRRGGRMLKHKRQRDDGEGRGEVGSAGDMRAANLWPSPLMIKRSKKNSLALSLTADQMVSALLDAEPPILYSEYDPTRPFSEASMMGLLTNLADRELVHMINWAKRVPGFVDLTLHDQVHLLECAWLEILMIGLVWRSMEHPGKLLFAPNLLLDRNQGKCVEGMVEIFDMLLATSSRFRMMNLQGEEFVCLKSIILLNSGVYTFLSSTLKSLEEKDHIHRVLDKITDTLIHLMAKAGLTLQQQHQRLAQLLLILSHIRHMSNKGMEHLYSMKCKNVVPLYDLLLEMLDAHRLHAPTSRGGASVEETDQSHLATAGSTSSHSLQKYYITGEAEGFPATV
Chain of Androgen receptor (Homo sapiens) (P10275 whole entry, looked up): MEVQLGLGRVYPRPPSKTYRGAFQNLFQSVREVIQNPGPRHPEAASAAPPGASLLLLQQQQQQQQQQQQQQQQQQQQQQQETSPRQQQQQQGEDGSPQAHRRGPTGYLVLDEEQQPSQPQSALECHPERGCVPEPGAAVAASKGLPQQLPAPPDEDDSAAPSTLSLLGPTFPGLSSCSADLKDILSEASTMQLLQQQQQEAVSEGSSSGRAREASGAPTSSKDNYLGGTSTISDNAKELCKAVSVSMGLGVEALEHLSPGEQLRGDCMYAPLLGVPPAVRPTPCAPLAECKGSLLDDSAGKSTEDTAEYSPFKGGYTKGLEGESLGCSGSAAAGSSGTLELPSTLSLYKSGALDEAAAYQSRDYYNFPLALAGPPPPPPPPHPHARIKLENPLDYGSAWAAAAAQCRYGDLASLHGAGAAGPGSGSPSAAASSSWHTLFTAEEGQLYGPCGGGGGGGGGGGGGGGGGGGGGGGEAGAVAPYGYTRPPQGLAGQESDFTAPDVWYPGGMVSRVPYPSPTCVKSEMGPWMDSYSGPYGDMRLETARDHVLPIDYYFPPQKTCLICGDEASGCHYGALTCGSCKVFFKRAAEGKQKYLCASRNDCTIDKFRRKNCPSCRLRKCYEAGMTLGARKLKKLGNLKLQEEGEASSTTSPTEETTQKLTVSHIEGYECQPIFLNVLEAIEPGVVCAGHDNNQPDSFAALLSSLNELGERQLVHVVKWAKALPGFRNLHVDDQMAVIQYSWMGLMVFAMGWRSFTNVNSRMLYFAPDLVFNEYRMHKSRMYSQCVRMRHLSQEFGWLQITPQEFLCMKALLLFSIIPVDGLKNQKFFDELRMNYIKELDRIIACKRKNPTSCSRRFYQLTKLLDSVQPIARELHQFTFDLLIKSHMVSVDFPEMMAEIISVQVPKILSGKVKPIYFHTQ

COC(=O)C1=C(C)NC(C)=C(C(=O)OCC(C)C)C1c1ccccc1[N+](=O)[O-] (stereo unspecified)
inactive: Potency [1] | Potency [8] | Potency [10] | Potency [11] | Potency [12]
active: Potency [2] 5.31 µM and 3.86 µM | Potency [3] 10.6 µM and 4.33 µM | Potency [4] 8.41 µM and 5.45 µM | Potency [5] 43.6 µM | Potency [6] 33.5 µM and 68.6 µM | Potency [7] 29.8 µM and 54.5 µM | Potency [9] 54.9 µM [inconclusive] | Potency (Aromatase (Homo sapiens)) 33.5 µM and 61.1 µM

COc1ccc(CN2CCN(C(c3ccc(F)cc3)c3ccc(F)cc3)CC2)c(OC)c1OC
active: Potency [2] 3.76 µM | Potency [3] 5.96 µM | Potency [4] 6.68 µM | Potency [6] 11.9 µM | Potency [7] 13.3 µM | Potency [10] 26.8 µM
inactive: Potency [1] | Potency (Aromatase (Homo sapiens))

CCCC(C)c1ccccc1O (stereo unspecified)
inactive: Potency [1] | Potency [13] | Potency [8] | Potency [9] | Potency [10] | Potency [11] | Potency [14] | Potency [12]
active: Potency [2] 48.6 µM | Potency [3] 24.3 µM | Potency [4] 61.1 µM

Cc1ccc2oc(CN(Cc3ccccc3)C(=O)Nc3c(F)cc(F)cc3F)c(-c3ccc(Cl)cc3)c2c1
active: Potency [2] 18.7 µM | Potency [3] 13.3 µM | Potency [4] 14.9 µM
inactive: Potency [1] | Potency [13] | Potency [6] | Potency [8] | Potency [9] | Potency [10] | Potency [11] | activation ([15]; at 70.3 µM (top of the series)) -12.5% | Potency [14] | Potency [12]

C=CC(=O)OCCn1c(=O)n(CCOC(=O)C=C)c(=O)n(CCOC(=O)C=C)c1=O
active: Potency [2] 2.73 µM | Potency [3] 2.43 µM | Potency [4] 2.43 µM | Potency [13] 30.6 µM | Potency [6] 5.45 µM | Potency [7] 4.86 µM | Potency [12] 54.5 µM | Potency (Aromatase (Homo sapiens)) 13.7 µM
inactive: Potency [1] | Potency [8]

COc1cc(-c2nc(NC(=O)c3cc4cc(C)cc(C)c4n3CC(=O)O)sc2CCC2CCCCC2)c(OC)cc1Cl
active: Potency [1] 14.2 µM | Potency [2] 35.3 µM | Potency [3] 22.3 µM | Potency [4] 22.3 µM | Potency [16] 5.65 µM | Potency [6] 12.5 µM | Potency [7] 11.2 µM | Potency [9] 3.57 µM [inconclusive] | Potency [10] 28.3 µM | Potency (Aromatase (Homo sapiens)) 25 µM
inactive: Potency [8] | Potency [12]

CNC(=O)c1ccccc1
inactive: Potency [1] | Potency [2] | Potency [3] | Potency [4] | Potency [13] | Potency [6] | Potency [7] | Potency [8] | Potency [9] | Potency [10] | Potency [11] | activation ([15]; at 70.3 µM (top of the series)) -14.7% | Potency [14] | Potency [12] | Potency (Aromatase (Homo sapiens))

O=S1(=O)CC(Cl)(Cl)C(Cl)(Cl)C1
inactive: Potency [17]
active: Potency [1] 9.77 µM | Potency [2] 0.122 µM | Potency [3] 0.172 µM | Potency [4] 0.154 µM | Potency [13] 13.7 µM | Potency [18] 2.17 µM | Potency [6] 1.93 µM | Potency [7] 1.37 µM | Potency [9] 21.9 µM [inconclusive] | Potency [10] 49 µM | Potency [11] 12.3 µM [inconclusive] | Potency [12] 30.6 µM | Potency (Aromatase (Homo sapiens)) 1.93 µM

Cc1[nH]cnc1C[C@H]1CCc2c(C)c3ccccc3n2C1=O
inactive: Potency [1] | Potency [13] | Potency [10] | Potency [12] | Potency (Aromatase (Homo sapiens))
active: Potency [2] 13.3 µM and 26.6 µM | Potency [3] 29.8 µM and 21.2 µM | Potency [4] 23.7 µM | Potency [6] 13.3 µM | Potency [7] 23.7 µM and 13.3 µM

CC(C)(C)C(=O)OCOC(=O)[C@@H]1N2C(=O)[C@@H](NC(=O)[C@H](N)c3ccccc3)[C@H]2SC1(C)C
inactive: Potency [1] | Potency [2] | Potency [3] | Potency [4] | Potency [13] | Potency [6] | Potency [7] | Potency [8] | Potency [9] | Potency [10] | Potency [11] | activation ([15]; at 32.5 µM (top of the series)) 0.598% | Potency [14] | Potency [12] | Potency (Aromatase (Homo sapiens))
